Bioassay records: PubChem BioAssay, several laboratories
An excerpt weighted towards active compounds, which were near 7.9% of everything screened.
M1 antagonist = blocks the rat M1 muscarinic receptor response to acetylcholine; P08482; CHO-M1 cells, Fluo-4 calcium, ACh EC80 antagonist mode; stronger effect = lower value; B-score at 10 µM; hit rate 3.4% among 64,000;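 active = calcium fluorescence response, raw or row-and-column corrected B-score, differing from the plate sample mean either way at a set confidence level, mostly lower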
Target sequence (P08482 whole entry, looked up): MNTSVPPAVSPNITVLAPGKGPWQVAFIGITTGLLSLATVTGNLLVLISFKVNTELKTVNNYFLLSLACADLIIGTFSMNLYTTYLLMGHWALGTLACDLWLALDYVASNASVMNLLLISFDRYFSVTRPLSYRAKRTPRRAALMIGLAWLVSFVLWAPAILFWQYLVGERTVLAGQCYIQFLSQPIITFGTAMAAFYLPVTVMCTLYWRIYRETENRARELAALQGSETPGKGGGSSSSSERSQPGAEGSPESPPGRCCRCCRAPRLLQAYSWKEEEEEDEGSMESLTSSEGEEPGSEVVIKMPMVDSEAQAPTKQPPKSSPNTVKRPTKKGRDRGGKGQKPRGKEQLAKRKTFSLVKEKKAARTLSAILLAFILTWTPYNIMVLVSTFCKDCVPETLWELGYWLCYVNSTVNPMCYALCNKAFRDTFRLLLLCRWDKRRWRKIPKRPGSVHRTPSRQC
Her2 expr inh = Her2 kinase expression inhibition. P04626. SKBR-3 HER2 protein level, AlphaScreen, 18-24 h; stronger effect = lower value. HER2 level % of control, % at 10 µM. hit rate 0.69% among 65,000;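 active = HER2 level under 5% of the carrier-only control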;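 note: 100% = DMSO carrier and 0% = 500 nM PU-H71 HSP90 inhibitor; lower value means stronger loss of Her2 protein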
Cav3 T inh = inhibitors of human Cav3.2 T-type calcium channel. hit rate 4% among 100,000. B-score at 10 µM. Cav3.2-expressing cells, Fluo-4 calcium fluorescence FDSS; stronger effect = lower value. AID 449739;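 active = single-dose well whose peak fluorescence ratio is a statistical outlier from its plate by either plate-standardised score or position-corrected B-score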
PLAP activator = human PLAP activation | P05187 | purified PLAP enzyme, luminescent substrate read-out; stronger effect = higher value | activation fold at 20 µM | hit rate 1.2% among 96,000 | AID 696; in the data active = activation fold above about 2
M1 agonist = activates the M1 muscarinic receptor; CHO-M1 cells, Fluo-4 calcium fluorescence, agonist mode; stronger effect = higher value; B-score at 10 µM; hit rate 3% among 64,000; AID 626;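 active = fluorescence rise, raw or as B-score row- and column-corrected plate score, outside the 99.7% band of its plate's samples, either direction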
Starred values were filed as active, the others as inactive; · = not tested or not shown.

SMILES	M1 antagonist	Her2 expr inh	Cav3 T inh	PLAP activator	M1 agonist
O=C(NC12CC3CC(CC(C3)C1)C2)N1CCN(S(=O)(=O)c2ccc(Cl)cc2)CC1	0	68.4	-7.03*	0.9	-0.898
CCOC(=O)C1=CN(C)C=C(C(=O)OCC)C1c1ccsc1	2.21*	101.0	0.804	1.2	0.826
CCCCN(CCCC)CCCNC(=O)C12CN(Cc3ccccc3)CC1C(c1cccc([N+](=O)[O-])c1)=NO2 (stereo not given)	·	·	-3.24*	1.5	·
C=CCNC(=S)NNC(=O)c1ccc(OC(C)C)cc1	·	·	0.606	2.4*	·
O=C(N/N=C\c1ccc(COc2ccc([N+](=O)[O-])cc2)o1)c1cccc(Cl)c1	·	·	-7.56*	1	·
COc1cccc2[nH]c3c(N4CCN(Cc5ccc6c(c5)OCO6)CC4)ncnc3c12	-1.78	55.1	·	2.1*	0.59
Nc1ncnc2c1ncn2[C@H]1C[C@H](O)[C@@H](CO)O1	·	·	-3.32	·	·
COc1ccc2[nH]c(=S)[nH]c2c1	0.169	105.5	-0.379	2.6*	0.0961
Cc1csc(SCCN2C(=O)c3ccccc3C2=O)n1	0.0766	106.2	-0.593	1	-0.174
Cc1nnc(NC(=O)C2CCCO2)s1 (stereo not given)	-0.181	92.7	-0.0192	·	-0.455
Cc1cc(C)nc(SC2=CS(=O)(=O)c3ccccc32)n1	-0.21	38.8	0.257	1.1	-0.00337
Cc1ccc(SC(C)C(=O)Nc2ncn[nH]2)cc1 (stereo not given)	1.07	98.9	-0.0267	2.1*	1.13
Cc1cc(N2C(=O)C(=O)/C(=C(/O)c3ccc(F)cc3)C2c2ccc(Cl)cc2)no1 (stereo not given)	0	91.2	-6.16*	1.4	-0.465
COC(=O)Cc1c[nH]c2cccc(OCC(O)CN(Cc3ccccc3)C(C)C)c12 (stereo not given)	·	·	-1.24	·	·
COCC(C)OC(=O)C(C#N)c1nc2ccccc2nc1N1CCN(Cc2ccccc2)CC1 (stereo not given)	-1.89	88.4	-6.12*	1.3	-0.633
CCNc1nc(NC(C)C)nc(OCC)n1	·	·	0.103	0.9	·
COc1ccc(C2OC(=O)CC2C(=O)NC2CCCCCC2)cc1OC (stereo not given)	0.412	96.1	0.677	1	-0.437
CC1(c2nnc(-c3cccc(Cl)c3)o2)CC(c2ccc(F)cc2)=NO1 (stereo not given)	·	·	-0.471	·	·
COc1cccc(CSc2nnc(CSc3nc4nc(C)cc(C)n4n3)s2)c1	·	·	-0.237	2.1*	·
CCC(=O)NC1(C(F)(F)F)C(=O)Nc2c1c(=O)n(C)c(=O)n2C (stereo not given)	0.168	89.7	2.89*	0.9	0.218
O=C(CN1C(=O)c2cccc3cccc1c23)Nc1cccnc1	0.634	94.9	0.539	·	-0.252
O=C(N/N=C/c1ccco1)c1cc(-c2cccc3ccccc23)n[nH]1	·	·	-6.17*	1.2	·
COC(=O)c1ccc(S(=O)(=O)NCCSc2nnc3c4ccccc4n(C)c3n2)cc1	0.831	88.4	0.66	1.1	-0.867
COc1ccc(Nc2ncc(C(=O)N3CCN(c4ccc(F)cc4)CC3)c3ccccc23)cc1	·	·	-5.9*	1.3	·
CNC(=S)N1N=C(c2ccc(C)cc2)CC1c1ccc(Br)cc1 (stereo not given)	·	·	-6.26*	0.9	·
SMILES	M1 antagonist	Her2 expr inh	Cav3 T inh	PLAP activator	M1 agonist
Cc1ccc(NC(=O)NNC(=O)C2CC(c3cccnc3)=NO2)cc1 (stereo not given)	·	·	0.0263	2*	·
O=c1oc2ccccc2n1CSc1nc2ccccc2s1	-0.107	74.8	-4.09*	0.5	0.113
COc1ccc(-c2nnc(SCc3cc(C)ccc3C)n2N)cc1	·	·	0.0427	0.9	·
COC(=O)c1ccc(Oc2nc(Nc3ccc(C)c(C)c3)nc(N(C)C)n2)cc1	·	·	-1.46	1.5	·
Cc1ccc(Nc2nc(Cl)nc(N(C)C#N)n2)cc1	·	·	3.96*	0.8	·
Cc1ccc2[nH]c3c(N4CCN(Cc5ccc6c(c5)OCO6)CC4)ncnc3c2c1	-1.64	93.1	·	1	1.84
Cc1sc2ncnc(Sc3nnnn3-c3ccccc3)c2c1C	-0.0978	-13.8*	-0.0481	1	-0.979
Cc1ccc(-n2c(C)cc(C(=O)CSc3nncs3)c2C)cc1	-2.02	73.2	-1.88	1.6	1.51
O=C(Nc1ccc(Cl)cn1)c1ccc(-c2ccc(Cl)c(Cl)c2)o1	·	·	-0.00767	·	·
